Common to all, as to assay: DAPPL (digital affinity profiling via proximity ligation, sequencing); 10 mM Tris-HCl pH 7.5, 50 mM NaCl, 1 mM DTT, 4% glycerol, room temperature, 30 min; GST-TFs on glutathione beads, 16-mer random dsDNA library, 0.1% formaldehyde crosslink after washing; high values mean tight binding
The target in experiment [1] is T1, FEV (Homo sapiens, UniProt Q99581 1-238).
T1 sequence: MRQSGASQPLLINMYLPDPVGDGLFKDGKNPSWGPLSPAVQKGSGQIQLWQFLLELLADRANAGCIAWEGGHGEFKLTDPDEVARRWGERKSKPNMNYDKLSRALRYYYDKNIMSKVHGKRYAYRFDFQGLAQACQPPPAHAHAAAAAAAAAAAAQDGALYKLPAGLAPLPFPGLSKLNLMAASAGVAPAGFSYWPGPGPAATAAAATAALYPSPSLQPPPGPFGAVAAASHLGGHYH
As to conditions: protein: recombinant; tags: N-terminal GST; dsDNA, one strand shown. The procedure, abridged:
(§1)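 Binding signal is given per hexamer as its read frequency for a factor divided by its frequency in the tag-only sample. GST-fused human transcription factors were expressed in yeast, captured on glutathione beads, barcoded with DNA and pooled with that sample, then incubated with 200 nmole of a 16-mer random double-stranded DNA library in Tris/NaCl/DTT/glycerol buffer for 30 min at room temperature. The pools were then washed, crosslinked, proximity-ligated, amplified by PCR and sequenced on an Illumina NextSeq500.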

Experiment [2] has as its target ETV5 (Homo sapiens, UniProt P41161 1-510). As to conditions: protein: recombinant; tags: N-terminal GST; dsDNA, one strand shown. A digest of the protocol: as §1
Experiment [3] has as its target HSF1 (Homo sapiens, UniProt Q00613 1-529). The settings on record: protein: recombinant; tags: N-terminal GST; chain copies: 3; dsDNA, one strand shown. The procedure, abridged: as §1
Experiment [4] has as its target T2, SPIC (Homo sapiens, UniProt Q8N5J4 1-248).
T2 sequence: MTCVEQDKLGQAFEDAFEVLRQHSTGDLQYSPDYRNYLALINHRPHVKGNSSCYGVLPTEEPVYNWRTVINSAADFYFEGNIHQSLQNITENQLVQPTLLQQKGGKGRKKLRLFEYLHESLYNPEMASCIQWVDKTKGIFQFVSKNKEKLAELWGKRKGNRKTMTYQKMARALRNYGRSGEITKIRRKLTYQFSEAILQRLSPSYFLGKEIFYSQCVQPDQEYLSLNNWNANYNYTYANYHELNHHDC
As to conditions: protein: recombinant; tags: N-terminal GST; dsDNA, one strand shown. A digest of the protocol:
as §1

Experiment [5] concerns the target ELF4 (Homo sapiens, UniProt Q99607 1-663). The settings on record: protein: recombinant; tags: N-terminal GST; dsDNA, one strand shown. A digest of the protocol: as §1
Experiment [6] has as its target T3, ELK4 (Homo sapiens, UniProt P28324-2 1-405).
T3 sequence: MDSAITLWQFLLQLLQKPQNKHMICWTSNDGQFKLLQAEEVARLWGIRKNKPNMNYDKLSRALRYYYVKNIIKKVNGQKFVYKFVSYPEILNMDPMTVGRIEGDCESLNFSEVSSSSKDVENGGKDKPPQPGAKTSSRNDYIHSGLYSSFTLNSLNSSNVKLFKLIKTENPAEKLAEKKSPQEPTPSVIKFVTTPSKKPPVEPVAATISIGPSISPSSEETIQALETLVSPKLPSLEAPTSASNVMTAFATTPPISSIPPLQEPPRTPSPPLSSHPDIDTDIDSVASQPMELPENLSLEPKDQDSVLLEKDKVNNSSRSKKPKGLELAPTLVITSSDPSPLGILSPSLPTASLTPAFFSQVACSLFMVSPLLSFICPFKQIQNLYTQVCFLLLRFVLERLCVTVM
The settings on record: protein: recombinant; tags: N-terminal GST; dsDNA, one strand shown. A digest of the protocol:
as §1

For experiment [7], the target named is T4, ETV2 (Homo sapiens, UniProt O00321 1-342).
T4 sequence: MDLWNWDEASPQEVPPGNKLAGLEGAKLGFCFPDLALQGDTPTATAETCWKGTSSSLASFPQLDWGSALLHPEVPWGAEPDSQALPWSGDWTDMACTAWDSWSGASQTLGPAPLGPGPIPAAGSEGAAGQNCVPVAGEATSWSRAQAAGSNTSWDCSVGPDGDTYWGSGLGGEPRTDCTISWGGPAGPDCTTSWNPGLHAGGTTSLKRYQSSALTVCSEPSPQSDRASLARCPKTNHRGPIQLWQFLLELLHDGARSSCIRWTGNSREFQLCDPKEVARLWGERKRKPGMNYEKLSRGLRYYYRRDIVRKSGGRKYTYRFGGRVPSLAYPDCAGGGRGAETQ
As to conditions: protein: recombinant; tags: N-terminal GST; dsDNA, one strand shown. The procedure, abridged: as §1

The target in experiment [8] is T5, ELF3 (Homo sapiens, UniProt P78545 1-371).
T5 sequence: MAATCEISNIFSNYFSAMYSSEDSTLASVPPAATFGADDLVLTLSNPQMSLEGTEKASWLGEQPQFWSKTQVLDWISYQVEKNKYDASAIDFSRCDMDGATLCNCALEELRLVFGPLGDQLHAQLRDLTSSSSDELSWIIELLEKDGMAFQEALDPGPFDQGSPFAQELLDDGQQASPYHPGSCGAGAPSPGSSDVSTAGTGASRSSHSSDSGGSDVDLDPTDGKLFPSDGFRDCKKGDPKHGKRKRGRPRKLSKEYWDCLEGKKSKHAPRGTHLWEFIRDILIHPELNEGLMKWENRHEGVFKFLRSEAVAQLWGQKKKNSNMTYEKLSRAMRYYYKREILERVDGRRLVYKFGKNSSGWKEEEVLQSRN
As to conditions: protein: recombinant; tags: N-terminal GST; dsDNA, one strand shown. A digest of the protocol: as §1

Experiment [9] addresses CRX (Homo sapiens, UniProt O43186 1-299). The settings on record: protein: recombinant; tags: N-terminal GST; dsDNA, one strand shown. The procedure, abridged:
as §1

For experiment [10], the target named is ETV1 (Homo sapiens, UniProt P50549 1-477). The settings on record: protein: recombinant; tags: N-terminal GST; dsDNA, one strand shown. A digest of the protocol:
as §1

Experiment [11] concerns the target T6, ERF (Homo sapiens, UniProt P50548 1-548).
T6 sequence: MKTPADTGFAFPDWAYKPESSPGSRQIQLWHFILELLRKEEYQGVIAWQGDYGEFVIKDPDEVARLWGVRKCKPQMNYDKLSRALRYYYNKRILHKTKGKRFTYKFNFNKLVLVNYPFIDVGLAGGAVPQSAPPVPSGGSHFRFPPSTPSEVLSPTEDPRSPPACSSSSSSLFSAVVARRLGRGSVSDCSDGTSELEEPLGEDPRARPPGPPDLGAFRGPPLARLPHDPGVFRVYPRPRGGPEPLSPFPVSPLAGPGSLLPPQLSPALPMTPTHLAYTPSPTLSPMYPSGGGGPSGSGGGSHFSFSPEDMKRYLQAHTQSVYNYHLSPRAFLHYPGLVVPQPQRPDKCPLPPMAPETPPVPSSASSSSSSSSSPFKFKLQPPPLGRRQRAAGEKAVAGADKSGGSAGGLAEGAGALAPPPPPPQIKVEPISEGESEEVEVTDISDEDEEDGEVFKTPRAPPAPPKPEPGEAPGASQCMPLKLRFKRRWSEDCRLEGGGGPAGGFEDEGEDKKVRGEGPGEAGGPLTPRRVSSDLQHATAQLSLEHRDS
The settings on record: protein: recombinant; tags: N-terminal GST; dsDNA, one strand shown. A digest of the protocol: as §1

Experiment [12] addresses T7, ETV3L (Homo sapiens, UniProt Q6ZN32 1-361).
T7 sequence: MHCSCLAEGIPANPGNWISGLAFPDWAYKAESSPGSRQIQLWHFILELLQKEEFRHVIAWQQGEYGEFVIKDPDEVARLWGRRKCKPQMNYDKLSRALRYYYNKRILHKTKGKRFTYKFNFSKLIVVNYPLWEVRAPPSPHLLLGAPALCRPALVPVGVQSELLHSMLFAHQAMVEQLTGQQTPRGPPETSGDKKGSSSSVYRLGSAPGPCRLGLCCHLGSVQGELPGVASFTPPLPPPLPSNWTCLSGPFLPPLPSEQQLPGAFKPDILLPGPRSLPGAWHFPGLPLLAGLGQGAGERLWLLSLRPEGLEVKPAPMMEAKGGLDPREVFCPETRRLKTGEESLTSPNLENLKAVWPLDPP
The settings on record: protein: recombinant; tags: N-terminal GST; dsDNA, one strand shown. The procedure, abridged: as §1

Experiment [13] deals with T8, ETS2 (Homo sapiens, UniProt P15036 1-469).
T8 sequence: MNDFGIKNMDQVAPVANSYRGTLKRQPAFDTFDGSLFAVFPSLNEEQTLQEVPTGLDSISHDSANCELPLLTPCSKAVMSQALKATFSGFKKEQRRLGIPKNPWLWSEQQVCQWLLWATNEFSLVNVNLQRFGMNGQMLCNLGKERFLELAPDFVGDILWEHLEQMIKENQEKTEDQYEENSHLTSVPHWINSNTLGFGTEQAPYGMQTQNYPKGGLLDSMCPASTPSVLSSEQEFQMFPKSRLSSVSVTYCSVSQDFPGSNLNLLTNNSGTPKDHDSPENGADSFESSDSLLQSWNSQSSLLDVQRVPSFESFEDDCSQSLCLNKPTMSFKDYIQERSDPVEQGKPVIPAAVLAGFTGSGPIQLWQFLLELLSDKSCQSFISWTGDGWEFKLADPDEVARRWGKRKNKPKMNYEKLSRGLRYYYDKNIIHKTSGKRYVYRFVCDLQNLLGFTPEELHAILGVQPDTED
The settings on record: protein: recombinant; tags: N-terminal GST; dsDNA, one strand shown. A digest of the protocol:
as §1

The target in experiment [14] is T9, SPDEF (Homo sapiens, UniProt O95238 1-335).
T9 sequence: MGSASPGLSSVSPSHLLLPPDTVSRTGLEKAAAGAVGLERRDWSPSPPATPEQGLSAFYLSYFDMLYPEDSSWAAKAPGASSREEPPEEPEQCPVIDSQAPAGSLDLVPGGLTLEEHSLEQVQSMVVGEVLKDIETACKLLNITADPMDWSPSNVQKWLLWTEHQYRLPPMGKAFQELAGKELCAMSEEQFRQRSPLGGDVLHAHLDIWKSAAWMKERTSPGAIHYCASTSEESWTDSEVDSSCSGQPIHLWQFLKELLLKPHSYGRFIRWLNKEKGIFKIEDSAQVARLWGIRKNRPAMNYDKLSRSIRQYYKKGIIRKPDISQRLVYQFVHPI
The settings on record: protein: recombinant; tags: N-terminal GST; dsDNA, one strand shown. The procedure, abridged: as §1

The target of experiment [15] is T10, ETV7 (Homo sapiens, UniProt Q9Y603 1-341).
T10 sequence: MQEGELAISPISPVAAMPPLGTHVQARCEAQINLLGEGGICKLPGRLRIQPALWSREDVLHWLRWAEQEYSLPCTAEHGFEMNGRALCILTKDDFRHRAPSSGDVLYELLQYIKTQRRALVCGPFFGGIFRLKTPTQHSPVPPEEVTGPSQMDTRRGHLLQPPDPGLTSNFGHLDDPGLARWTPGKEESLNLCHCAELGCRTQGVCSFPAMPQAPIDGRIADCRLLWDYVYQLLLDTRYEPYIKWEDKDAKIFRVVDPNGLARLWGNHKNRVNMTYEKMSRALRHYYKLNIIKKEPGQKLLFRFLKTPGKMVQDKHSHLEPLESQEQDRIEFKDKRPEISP
The settings on record: protein: recombinant; tags: N-terminal GST; dsDNA, one strand shown. A digest of the protocol: as §1

For experiment [16], the target named is T11, ELF5 (Homo sapiens, UniProt Q9UKW6-2 1-255).
T11 sequence: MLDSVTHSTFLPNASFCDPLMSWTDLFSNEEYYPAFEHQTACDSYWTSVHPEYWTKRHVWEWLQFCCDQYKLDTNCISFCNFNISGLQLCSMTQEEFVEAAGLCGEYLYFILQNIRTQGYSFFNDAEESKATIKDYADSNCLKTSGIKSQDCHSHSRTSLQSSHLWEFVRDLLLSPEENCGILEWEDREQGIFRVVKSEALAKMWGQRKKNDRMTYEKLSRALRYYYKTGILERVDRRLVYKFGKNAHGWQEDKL
The settings on record: protein: recombinant; tags: N-terminal GST; dsDNA, one strand shown. A digest of the protocol: as §1

Experiment [17] addresses T12, ETV3 (Homo sapiens, UniProt P41162-2 1-143).
T12 sequence: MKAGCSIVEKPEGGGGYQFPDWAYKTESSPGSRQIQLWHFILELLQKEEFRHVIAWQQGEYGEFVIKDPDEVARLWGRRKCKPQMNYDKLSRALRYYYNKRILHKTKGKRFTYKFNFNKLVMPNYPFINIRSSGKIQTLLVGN
As to conditions: protein: recombinant; tags: N-terminal GST; dsDNA, one strand shown. A digest of the protocol:
as §1

The target of experiment [18] is ETV6 (Homo sapiens, UniProt P41212 1-452). The settings on record: protein: recombinant; tags: N-terminal GST; dsDNA, one strand shown. The procedure, abridged: as §1
ETV6, sequence (P41212 whole entry): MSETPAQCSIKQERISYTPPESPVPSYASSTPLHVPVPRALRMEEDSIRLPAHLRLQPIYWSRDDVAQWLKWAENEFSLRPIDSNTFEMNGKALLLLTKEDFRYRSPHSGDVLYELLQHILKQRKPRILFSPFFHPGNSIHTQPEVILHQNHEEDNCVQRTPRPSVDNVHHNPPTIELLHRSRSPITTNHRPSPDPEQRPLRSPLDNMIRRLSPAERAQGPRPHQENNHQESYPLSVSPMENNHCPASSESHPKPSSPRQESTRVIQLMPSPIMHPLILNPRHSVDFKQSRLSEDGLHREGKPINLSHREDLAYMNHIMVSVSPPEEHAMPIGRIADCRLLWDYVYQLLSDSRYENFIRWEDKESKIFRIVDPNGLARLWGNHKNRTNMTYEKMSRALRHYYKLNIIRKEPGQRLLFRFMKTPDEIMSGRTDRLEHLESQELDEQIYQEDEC

CRX, sequence (O43186 whole entry): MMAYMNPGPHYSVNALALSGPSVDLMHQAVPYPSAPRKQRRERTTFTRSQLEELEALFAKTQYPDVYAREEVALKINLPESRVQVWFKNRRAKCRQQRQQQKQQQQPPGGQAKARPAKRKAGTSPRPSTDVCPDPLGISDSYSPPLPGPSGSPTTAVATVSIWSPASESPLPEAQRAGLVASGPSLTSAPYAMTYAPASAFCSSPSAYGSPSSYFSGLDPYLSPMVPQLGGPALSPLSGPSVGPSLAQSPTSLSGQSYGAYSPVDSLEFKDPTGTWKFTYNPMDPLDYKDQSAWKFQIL
ETV1, sequence (P50549 whole entry): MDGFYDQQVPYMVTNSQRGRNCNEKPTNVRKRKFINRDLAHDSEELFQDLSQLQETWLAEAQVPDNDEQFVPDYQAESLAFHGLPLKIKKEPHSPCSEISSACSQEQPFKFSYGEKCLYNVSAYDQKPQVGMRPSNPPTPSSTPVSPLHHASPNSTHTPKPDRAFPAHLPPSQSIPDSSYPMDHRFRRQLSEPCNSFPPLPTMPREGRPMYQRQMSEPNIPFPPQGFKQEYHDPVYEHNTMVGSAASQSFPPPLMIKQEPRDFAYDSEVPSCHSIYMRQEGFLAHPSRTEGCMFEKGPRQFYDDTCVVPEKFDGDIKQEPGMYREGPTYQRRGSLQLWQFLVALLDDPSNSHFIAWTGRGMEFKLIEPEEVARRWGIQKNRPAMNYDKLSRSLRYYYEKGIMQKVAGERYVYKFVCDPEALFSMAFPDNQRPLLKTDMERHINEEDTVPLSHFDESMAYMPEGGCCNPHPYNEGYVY
ELF4, sequence (Q99607 whole entry): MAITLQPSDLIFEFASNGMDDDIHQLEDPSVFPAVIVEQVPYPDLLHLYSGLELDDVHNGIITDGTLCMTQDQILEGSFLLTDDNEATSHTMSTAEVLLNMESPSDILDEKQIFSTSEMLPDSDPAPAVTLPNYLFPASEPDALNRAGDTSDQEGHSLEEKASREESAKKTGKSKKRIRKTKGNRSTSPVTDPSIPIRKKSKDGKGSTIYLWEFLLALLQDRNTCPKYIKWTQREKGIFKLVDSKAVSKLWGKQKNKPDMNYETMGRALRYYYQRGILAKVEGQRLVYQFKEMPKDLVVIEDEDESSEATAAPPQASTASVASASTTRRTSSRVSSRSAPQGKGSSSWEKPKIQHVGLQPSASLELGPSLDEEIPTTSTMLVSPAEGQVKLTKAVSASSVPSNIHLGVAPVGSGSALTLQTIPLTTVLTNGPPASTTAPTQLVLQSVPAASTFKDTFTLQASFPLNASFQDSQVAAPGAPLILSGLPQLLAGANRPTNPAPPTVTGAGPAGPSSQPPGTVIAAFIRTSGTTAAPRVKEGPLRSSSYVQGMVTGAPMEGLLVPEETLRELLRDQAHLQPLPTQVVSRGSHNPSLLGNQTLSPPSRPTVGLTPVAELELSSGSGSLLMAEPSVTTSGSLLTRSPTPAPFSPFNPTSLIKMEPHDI
HSF1, sequence (Q00613 whole entry): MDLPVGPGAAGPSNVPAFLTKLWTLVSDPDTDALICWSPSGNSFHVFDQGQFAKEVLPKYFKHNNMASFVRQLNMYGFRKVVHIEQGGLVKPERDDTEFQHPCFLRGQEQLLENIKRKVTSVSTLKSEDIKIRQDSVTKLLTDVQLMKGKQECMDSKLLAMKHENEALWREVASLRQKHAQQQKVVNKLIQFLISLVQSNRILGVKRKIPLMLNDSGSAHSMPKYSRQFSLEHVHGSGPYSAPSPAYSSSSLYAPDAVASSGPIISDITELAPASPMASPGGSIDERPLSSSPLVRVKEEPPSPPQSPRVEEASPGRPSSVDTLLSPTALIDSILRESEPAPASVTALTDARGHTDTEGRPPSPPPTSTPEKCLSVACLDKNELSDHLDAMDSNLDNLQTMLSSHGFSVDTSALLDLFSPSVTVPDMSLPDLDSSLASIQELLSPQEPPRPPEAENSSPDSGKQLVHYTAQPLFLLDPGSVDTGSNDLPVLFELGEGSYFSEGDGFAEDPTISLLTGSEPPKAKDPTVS
ETV5, sequence (P41161 whole entry): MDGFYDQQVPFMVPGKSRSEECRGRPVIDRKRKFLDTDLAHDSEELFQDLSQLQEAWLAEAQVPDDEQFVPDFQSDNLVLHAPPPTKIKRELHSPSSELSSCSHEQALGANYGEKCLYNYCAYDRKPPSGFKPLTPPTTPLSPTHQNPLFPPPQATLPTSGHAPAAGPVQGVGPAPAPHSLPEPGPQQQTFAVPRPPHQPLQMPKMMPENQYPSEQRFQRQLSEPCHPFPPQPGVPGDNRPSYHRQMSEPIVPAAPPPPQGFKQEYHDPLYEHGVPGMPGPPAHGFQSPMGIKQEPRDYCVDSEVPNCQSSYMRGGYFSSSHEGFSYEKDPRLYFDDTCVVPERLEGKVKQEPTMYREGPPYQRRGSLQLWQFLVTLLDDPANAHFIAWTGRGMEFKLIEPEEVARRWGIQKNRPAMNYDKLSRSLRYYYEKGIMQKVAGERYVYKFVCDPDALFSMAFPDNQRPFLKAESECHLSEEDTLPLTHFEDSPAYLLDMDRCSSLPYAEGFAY

Consider AATTAG, for which the binding signal was 1.07 fold enrichment (6-mer frequency, TF over GST control) in experiment [1]; 1.12 fold enrichment (6-mer frequency, TF over GST control) in [2]; 1.39 fold enrichment (6-mer frequency, TF over GST control) in [3]; 1.08 fold enrichment (6-mer frequency, TF over GST control) in experiment [4]; 1.15 fold enrichment (6-mer frequency, TF over GST control) in experiment [5]; 1.14 fold enrichment (6-mer frequency, TF over GST control) in experiment [6]. The binding signal in experiment [7] is 1.12 fold enrichment (6-mer frequency, TF over GST control); in [8], 1.13 fold enrichment (6-mer frequency, TF over GST control); in experiment [9] it was 1.69 fold enrichment (6-mer frequency, TF over GST control); in [10] it was 1.14 fold enrichment (6-mer frequency, TF over GST control); in experiment [11] it was 1.15 fold enrichment (6-mer frequency, TF over GST control); in [12] it was 1.12 fold enrichment (6-mer frequency, TF over GST control). The binding signal is 1.09 fold enrichment (6-mer frequency, TF over GST control) in experiment [13]; 1.06 fold enrichment (6-mer frequency, TF over GST control) in experiment [14]; 1.25 fold enrichment (6-mer frequency, TF over GST control) in experiment [15]; 1.1 fold enrichment (6-mer frequency, TF over GST control) in experiment [16]; 1.19 fold enrichment (6-mer frequency, TF over GST control) in experiment [17]; 1.13 fold enrichment (6-mer frequency, TF over GST control) in experiment [18].

(Values after article PMC7862700, “An all-to-all approach to the identification of sequence-specific readers for epigenetic DNA modifications on cytosine”.)
